Unmarked numbers belong to inactive results. Some of the results follow. Active and inactive are the calls of the source.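 The calls were made as follows, unless noted: active = mean inhibition above 46.68%, the untreated control wells mean plus 3 SD; inactive = the rest.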
What was measured:
[1] = target: Nuclear receptor coactivator 1 (Homo sapiens) (UniProt Q15788); assay: NCOA1 GAL4-fusion reporter inhibition – cell-based, luminescence, quadruplicate, confirmation (AID 588820); details: HEK293 GAL4-SRC1 luciferase reporter, at 3.6 µM, active compounds read high;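 also: 0% = DMSO wells and 100% = gossypol 36 µM treated wells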
[2] = repression of VP16-driven luciferase reporter – cell-based, luminescence, high throughput, counter-screen for SRC1 inhibitor project (AID 588824; in the data active = inhibition above about 25%); details: cell-based VP16 transactivation luciferase luminescence; at 3.6 µM; active compounds read high
[3] = test system: transactivating tegument protein VP16 (Human herpesvirus 1); assay: compounds suppressing VP16-driven luciferase signal – cell-based, luminescence, single concentration, counter-screen for SRC2 inhibitor project (AID 652007; in the data active = inhibition above about 36%); details: cell-based VP16 transactivation luciferase reporter, at 8.9 µM, active compounds read high
[4] = target: Nuclear receptor coactivator 2 (Homo sapiens) (UniProt Q15596); assay: inhibition of GAL4-SRC2 driven luciferase expression – cell-based, luminescence, HEK293, triplicate, confirmation (AID 652008;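 active = mean inhibition above 46.5%, the solvent-only control mean plus 3 SD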;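 also: 0% = DMSO-treated cells and 100% = Gossypol at 36 µM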); details: HEK293 GAL4-SRC2 luciferase reporter, at 8.9 µM, active compounds read high
[5] = target: Receptor-interacting serine/threonine-protein kinase 2 (Homo sapiens) (UniProt O43353); assay: inhibitors of RIPK2 association with NOD2 – fluorescence, CHO cells, BLA complementation, triplicate, confirmation (AID 624370;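 active = mean inhibition across replicates above a set limit taken from the earlier primary screen, cut at about 21% in these data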;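 also: 0% = DMSO-only wells and the high end = clavulanate BLA-blocked wells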); details: CCF4 FRET, at 4.98 µM, active compounds read high
[6] = BLA reporter readout interference – cell-based, CHO-K1 CMV-bla, CCF4 FRET, fluorescence, artefact control for NOD2-RIPK2 interaction inhibitor project, confirmation (AID 624371;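 active = mean inhibition above the low-control mean inhibition plus three low-control SD, cut at about 11% in these data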;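 also: 0% = DMSO only wells and 100% = clavulanate high control wells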); details: CCF4 FRET ratio, counterscreen, at 4.98 µM, active compounds read high
[7] = test system: DAF-12 nuclear receptor (Heterodera glycines), GAL4-LBD fusion; assay: hgDAF-12 GAL4 fusion reporter activation, retest – cell-based, luminescence, HEK293, GAL4-LBD fusion, confirmation (AID 743050;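 active = mean activation over triplicate wells above the hit cutoff derived from the earlier primary screen, cut at about 11% in these data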;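 also: 0% = DMSO low control and 100% = 2 mM sodium butyrate high control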); details: HEK293 GAL4-hgDAF12 luciferase reporter, agonist mode; at 6.8 µM; active compounds read high; percent of butyrate response
[8] = target: Oxysterols receptor LXR-beta (Homo sapiens) (UniProt P55055); assay: nonspecific reporter activation via LXR – cell-based, luminescence, HEK293, H. glycines campaign, counter-screen for hgDAF-12 agonist project, confirmation (AID 743051;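 active = mean activation of the triplicate above a set limit carried over from the primary screen, none filed active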); details: HEK293 Gal4-LXR luciferase reporter, 24 h; at 6.8 µM; active compounds read high
[9] = VP16-driven transactivation reporter suppression – cell-based, luminescence, HEK293, counter-screen for COUP-TFII antagonist project (AID 687007; in the data active = inhibition above about 13%); details: HEK293 Gal4-VP16 luciferase reporter, at 8.5 µM, active compounds read high
[10] = target: COUP transcription factor 2 (Homo sapiens) (UniProt P24468); assay: retest of COUP-TFII reporter suppressors – cell-based, luciferase reporter, HEK293, triplicate, confirmation (AID 687008;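 active = mean inhibition over three repeats above a set limit taken from the earlier primary screen, cut at about 38% in these data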;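 also: 100% = cells given the luciferase reporter alone without the COUP-TF2 vector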); details: HEK293 NGFI-A luciferase reporter, luminescence; at 8.5 µM; active compounds read high
Sequence of COUP transcription factor 2 (Homo sapiens) (P24468 whole entry, looked up): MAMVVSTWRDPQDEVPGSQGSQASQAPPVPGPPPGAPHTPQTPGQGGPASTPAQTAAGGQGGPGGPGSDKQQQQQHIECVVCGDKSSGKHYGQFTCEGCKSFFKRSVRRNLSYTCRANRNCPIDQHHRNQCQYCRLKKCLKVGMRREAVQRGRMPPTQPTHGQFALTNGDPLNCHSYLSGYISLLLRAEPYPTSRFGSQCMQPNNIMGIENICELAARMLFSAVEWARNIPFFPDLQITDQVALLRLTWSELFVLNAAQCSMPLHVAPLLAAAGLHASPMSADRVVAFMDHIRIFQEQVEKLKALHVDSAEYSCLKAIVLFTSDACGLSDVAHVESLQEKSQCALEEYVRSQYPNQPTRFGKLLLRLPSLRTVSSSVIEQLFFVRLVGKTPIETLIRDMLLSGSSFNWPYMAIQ

Sequence of Nuclear receptor coactivator 2 (Homo sapiens) (Q15596 whole entry, looked up, the tested form may be a part): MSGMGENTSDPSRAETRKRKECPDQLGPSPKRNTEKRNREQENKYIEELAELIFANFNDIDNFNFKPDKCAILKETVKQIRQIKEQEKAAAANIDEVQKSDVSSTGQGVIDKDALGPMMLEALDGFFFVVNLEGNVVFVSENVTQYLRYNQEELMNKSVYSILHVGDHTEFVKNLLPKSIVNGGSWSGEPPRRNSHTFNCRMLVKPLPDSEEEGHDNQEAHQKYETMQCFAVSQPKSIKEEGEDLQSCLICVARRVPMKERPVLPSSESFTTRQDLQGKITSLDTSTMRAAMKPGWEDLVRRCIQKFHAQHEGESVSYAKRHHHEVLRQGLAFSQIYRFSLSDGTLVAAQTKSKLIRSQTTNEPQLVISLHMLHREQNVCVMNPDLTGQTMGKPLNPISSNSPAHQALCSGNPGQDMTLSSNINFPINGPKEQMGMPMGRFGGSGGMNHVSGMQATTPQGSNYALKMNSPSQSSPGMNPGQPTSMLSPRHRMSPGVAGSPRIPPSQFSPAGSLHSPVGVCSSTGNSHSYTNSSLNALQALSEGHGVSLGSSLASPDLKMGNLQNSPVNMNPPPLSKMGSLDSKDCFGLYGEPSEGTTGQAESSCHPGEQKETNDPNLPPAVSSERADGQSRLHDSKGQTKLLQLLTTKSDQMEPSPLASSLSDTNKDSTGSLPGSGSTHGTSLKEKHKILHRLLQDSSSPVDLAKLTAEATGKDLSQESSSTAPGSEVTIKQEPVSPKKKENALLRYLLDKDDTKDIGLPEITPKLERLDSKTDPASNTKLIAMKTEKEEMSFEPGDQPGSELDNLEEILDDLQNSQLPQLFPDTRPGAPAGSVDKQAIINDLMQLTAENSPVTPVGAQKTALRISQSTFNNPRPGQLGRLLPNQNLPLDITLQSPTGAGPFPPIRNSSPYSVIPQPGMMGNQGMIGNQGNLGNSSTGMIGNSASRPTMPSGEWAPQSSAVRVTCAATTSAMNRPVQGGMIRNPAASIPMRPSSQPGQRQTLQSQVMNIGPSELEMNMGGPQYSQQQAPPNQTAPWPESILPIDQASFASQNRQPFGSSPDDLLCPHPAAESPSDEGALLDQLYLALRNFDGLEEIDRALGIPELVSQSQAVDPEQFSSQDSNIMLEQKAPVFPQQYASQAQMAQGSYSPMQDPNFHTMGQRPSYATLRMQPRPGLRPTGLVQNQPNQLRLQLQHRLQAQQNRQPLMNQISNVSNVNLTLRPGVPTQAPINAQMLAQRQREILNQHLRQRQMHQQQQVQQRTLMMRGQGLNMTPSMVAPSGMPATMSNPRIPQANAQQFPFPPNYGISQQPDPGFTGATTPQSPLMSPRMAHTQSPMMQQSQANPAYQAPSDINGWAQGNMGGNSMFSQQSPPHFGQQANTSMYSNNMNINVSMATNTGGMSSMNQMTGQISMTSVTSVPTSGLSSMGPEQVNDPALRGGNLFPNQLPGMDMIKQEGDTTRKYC
Sequence of Nuclear receptor coactivator 1 (Homo sapiens) (Q15788 whole entry, looked up, the tested form may be a part): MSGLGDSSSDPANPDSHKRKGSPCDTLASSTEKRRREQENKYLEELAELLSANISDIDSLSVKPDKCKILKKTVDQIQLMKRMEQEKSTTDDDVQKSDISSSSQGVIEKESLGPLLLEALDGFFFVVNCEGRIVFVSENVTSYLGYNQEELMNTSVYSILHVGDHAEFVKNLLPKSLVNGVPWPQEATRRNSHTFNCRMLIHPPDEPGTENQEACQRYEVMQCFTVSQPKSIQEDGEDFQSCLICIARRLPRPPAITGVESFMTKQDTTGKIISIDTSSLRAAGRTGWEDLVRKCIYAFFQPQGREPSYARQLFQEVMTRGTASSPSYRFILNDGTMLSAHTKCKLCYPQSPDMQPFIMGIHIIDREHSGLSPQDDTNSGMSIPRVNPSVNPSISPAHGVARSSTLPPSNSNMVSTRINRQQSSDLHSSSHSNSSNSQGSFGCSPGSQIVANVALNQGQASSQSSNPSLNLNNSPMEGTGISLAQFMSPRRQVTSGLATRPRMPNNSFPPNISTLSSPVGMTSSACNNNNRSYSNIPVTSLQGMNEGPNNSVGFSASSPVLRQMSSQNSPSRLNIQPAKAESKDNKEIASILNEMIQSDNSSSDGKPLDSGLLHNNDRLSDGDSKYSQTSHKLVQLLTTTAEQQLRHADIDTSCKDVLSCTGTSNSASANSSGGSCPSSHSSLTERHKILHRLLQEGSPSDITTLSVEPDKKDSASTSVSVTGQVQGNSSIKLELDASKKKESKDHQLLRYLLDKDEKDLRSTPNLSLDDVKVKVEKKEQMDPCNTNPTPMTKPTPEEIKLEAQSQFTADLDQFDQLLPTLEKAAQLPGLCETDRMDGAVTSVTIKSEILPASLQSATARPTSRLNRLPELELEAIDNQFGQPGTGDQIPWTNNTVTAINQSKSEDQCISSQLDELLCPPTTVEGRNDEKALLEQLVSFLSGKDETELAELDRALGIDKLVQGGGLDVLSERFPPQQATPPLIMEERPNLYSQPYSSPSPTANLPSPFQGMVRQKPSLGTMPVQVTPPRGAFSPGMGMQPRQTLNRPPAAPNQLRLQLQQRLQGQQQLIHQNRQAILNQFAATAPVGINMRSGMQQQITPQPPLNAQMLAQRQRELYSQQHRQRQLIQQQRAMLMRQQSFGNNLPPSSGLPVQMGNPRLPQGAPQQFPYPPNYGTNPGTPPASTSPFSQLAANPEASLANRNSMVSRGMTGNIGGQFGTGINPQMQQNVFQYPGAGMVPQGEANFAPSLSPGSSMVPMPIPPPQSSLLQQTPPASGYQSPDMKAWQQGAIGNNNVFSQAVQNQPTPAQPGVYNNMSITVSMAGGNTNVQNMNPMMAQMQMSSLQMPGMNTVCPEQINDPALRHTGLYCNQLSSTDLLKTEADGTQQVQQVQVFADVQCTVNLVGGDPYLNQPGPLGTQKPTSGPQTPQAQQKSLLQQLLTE
Sequence of Receptor-interacting serine/threonine-protein kinase 2 (Homo sapiens) (O43353 whole entry, looked up): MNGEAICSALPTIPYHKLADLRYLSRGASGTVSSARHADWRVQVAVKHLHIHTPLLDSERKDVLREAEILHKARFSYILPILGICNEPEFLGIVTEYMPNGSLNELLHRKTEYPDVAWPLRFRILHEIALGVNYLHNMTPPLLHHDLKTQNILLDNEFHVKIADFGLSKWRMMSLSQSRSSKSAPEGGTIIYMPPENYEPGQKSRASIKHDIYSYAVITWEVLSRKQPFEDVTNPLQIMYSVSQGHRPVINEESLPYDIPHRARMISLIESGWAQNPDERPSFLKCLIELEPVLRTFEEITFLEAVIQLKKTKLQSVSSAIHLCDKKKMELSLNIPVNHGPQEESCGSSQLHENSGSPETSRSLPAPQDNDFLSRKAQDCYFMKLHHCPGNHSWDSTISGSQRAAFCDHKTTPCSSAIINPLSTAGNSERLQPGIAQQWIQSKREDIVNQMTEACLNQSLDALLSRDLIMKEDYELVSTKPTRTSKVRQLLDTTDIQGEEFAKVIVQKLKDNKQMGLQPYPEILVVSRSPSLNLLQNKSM
Sequence of Oxysterols receptor LXR-beta (Homo sapiens) (P55055 whole entry, looked up, the tested form may be a part): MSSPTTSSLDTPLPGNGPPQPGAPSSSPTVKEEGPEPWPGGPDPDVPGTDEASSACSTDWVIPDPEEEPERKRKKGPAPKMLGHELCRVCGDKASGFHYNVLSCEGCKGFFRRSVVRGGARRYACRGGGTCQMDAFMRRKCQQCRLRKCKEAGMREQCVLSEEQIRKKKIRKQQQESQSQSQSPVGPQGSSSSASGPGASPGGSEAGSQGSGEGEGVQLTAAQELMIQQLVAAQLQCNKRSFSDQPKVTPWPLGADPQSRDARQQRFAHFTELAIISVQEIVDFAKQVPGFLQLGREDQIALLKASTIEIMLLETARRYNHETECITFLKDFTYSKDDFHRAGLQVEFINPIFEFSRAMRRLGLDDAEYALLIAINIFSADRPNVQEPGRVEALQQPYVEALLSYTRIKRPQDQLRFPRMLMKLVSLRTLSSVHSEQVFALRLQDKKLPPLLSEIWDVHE

## CCn1ccnc1CN(C)Cc1cn[nH]c1-c1ccc(F)cc1F
[1]
  inhibition: 30.6%
[2]
  inhibition: 15.7%
[3]
  inhibition: -19.6%
[4]
  inhibition: 10.5%

## O=C(Nc1ccc(OCc2ccccc2Cl)cc1)c1cccnc1
[1]
  inhibition: -2.33%
[2]
  inhibition: -5.23%
[3]
  inhibition: 27%
[4]
  inhibition: 52.2% (active)

## c1ccc2c(-c3cccc4nccn34)cncc2c1
[1]
  inhibition: 33.6%
[2]
  inhibition: 30.7% (active)
[3]
  inhibition: 5.09%
[4]
  inhibition: 11%

## COc1cccc2sc(N(CCCN(C)C)C(=O)CCS(=O)(=O)c3ccccc3)nc12
[5]
  inhibition: 40.3% (active)
[6]
  inhibition: 8.45%

## Cc1ccc(NC(=O)Cn2sc3ccccc3c2=O)cc1
[5]
  inhibition: 33.2% (active)
[6]
  inhibition: 3.75%

## O=C(Nc1ccc(N2CCN(C(=O)c3ccco3)CC2)c(Cl)c1)c1cc2ccccc2o1
[1]
  inhibition: -30.1%
[2]
  inhibition: 6.89%
[3]
  inhibition: 53.3% (active)
[4]
  inhibition: 3.49%

## CC(=O)N1CCCC(c2cc(C(=O)Nc3ccccc3)no2)C1 (stereo not drawn)
[1]
  inhibition: -48.3%
[2]
  inhibition: -15.3%
[3]
  inhibition: -36.7%
[4]
  inhibition: 40.6%

## COc1ccc(C2=CC(c3cccc(OC)c3)n3nnnc3N2)cc1 (stereo not drawn)
[5]
  inhibition: 3.71%
[6]
  inhibition: 10.4% (active)

## CC(C)CCNC(=O)c1sc2ccc(S(=O)(=O)N3CCCCC3)cc2c1N
[1]
  inhibition: 13.5%
[2]
  inhibition: 13.8%
[3]
  inhibition: 7.45%
[4]
  inhibition: 27.6%

## CNc1cncc(-c2ccc(NS(C)(=O)=O)cc2)n1
[1]
  inhibition: 20.8%
[2]
  inhibition: 31% (active)
[7]
  activation: 8.61%
[8]
  activation: 0.06%

## O=C(Nc1cccc2c1CCCC2)c1cc([N+](=O)[O-])ccc1Cl
[1]
  inhibition: 19%
[2]
  inhibition: 25%
[3]
  inhibition: 48.5% (active)
[4]
  inhibition: 62.2% (active)

## Cc1ccc(-c2nnc(SCC(=O)Nc3ccccc3F)o2)cc1
[1]
  inhibition: -8.02%
[2]
  inhibition: 26.2% (active)
[3]
  inhibition: 19.4%
[4]
  inhibition: 60% (active)

## CCOC(=O)C1=C(C)N(C[C@@H]2CC[C@@H](Cc3ccc(-c4ccccc4)cc3)O2)C(=O)NC1c1ccc([N+](=O)[O-])cc1 (stereo partly drawn)
[5]
  inhibition: -2.24%
[6]
  inhibition: -1.01%

## COc1ccc(C(C[N+](=O)[O-])n2nc(C)cc2C)cc1 (stereo not drawn)
[5]
  inhibition: 40.9% (active)
[6]
  inhibition: -5.9%

## Cc1ccccc1Cn1c(C)nc2ccccc21
[1]
  inhibition: -27.4%
[2]
  inhibition: 29.1% (active)
[3]
  inhibition: 20%
[4]
  inhibition: 27%

## CC(=O)Nc1ccc(OCC(=O)Nc2ccc(Cl)c(S(=O)(=O)N3CCOCC3)c2)cc1
[1]
  inhibition: -7.7%
[2]
  inhibition: 27.7% (active)
[3]
  inhibition: -7.09%
[4]
  inhibition: 19.6%

## O=C(NN=Cc1ccc(N2CCOCC2)cc1)c1cc2ccccc2cc1O
[5]
  inhibition: 0.56%
[6]
  inhibition: 2.74%

## COc1ccc(NC(=O)C(c2ccncc2)n2c(=O)c(-c3cc4ccccc4[nH]3)nc3ccccc32)cc1 (stereo not drawn)
[5]
  inhibition: 39.5% (active)
[6]
  inhibition: 61.5% (active)

## CC(C)(C)OC(=O)N1CCC(NC(=O)c2[nH]cnc2C(=O)N[C@@H](Cc2ccccc2)C(=O)OCc2ccccc2)CC1
[5]
  inhibition: 16.1%
[6]
  inhibition: -4.79%

## Cc1nnc(SCC(=O)Nn2cnnc2)s1
[5]
  inhibition: -0.84%
[6]
  inhibition: -0.41%

## Cc1ccc(-c2cc(C(=O)NCCCN3CCOCC3)no2)cc1
[1]
  inhibition: 8.12%
[2]
  inhibition: -4.18%
[3]
  inhibition: -12.9%
[4]
  inhibition: 53.2% (active)

## OC[C@@H]1CN(Cc2ccncc2)C[C@H](n2cnc3c(N4CCN(c5ccccc5)CC4)ncnc32)O1
[1]
  inhibition: 2.2%
[2]
  inhibition: 37.8% (active)
[9]
  inhibition: 8.35%
[10]
  inhibition: 44.6% (active)

## CCn1c(Oc2cccc(Br)c2)nc2c1c(=O)n(C)c(=O)n2C
[1]
  inhibition: 15.8%
[2]
  inhibition: 12.3%
[3]
  inhibition: -33.4%
[4]
  inhibition: 10.2%

## O=C(CCN1CCc2ccccc2C(O)(c2ccccc2)C1)c1ccc2c(c1)OCCO2 (stereo not drawn)
[5]
  inhibition: 3.17%
[6]
  inhibition: -1.26%

## CC(C)(C)c1cc(/C=N/O)cc(C(C)(C)C)c1O
[1]
  inhibition: 33.6%
[2]
  inhibition: 26.5% (active)
[3]
  inhibition: -7.33%
[4]
  inhibition: 9.3%

## C[C@H]1CN([C@@H](C)CO)C(=O)c2cc(-c3cccc(F)c3)cnc2O[C@@H]1CN(C)S(C)(=O)=O
[5]
  inhibition: -4.32%
[6]
  inhibition: -1.39%

## O=C(Nc1ccc2c(c1)OCCO2)c1[nH]c(C(F)(F)F)nc1-c1ccccc1
[1]
  inhibition: -3.74%
[2]
  inhibition: -15.6%
[3]
  inhibition: -38.1%
[4]
  inhibition: 49.1% (active)

## O[C@H]1C[C@H](c2ccc(Cl)cc2)N(Cc2cccs2)C[C@@H]1n1cc(C2CC2)nn1
[5]
  inhibition: -0.97%
[6]
  inhibition: 0.34%

Reference: PubChem BioAssay
